In PubChem BioAssay (NCI):
About 83,000 compounds went through this panel and 20% of them were active in at least one assay; those are over-represented in the sample as a whole.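 48-hour exposure, single concentration, 96-well plates; percent growth endpoint where 0 means no net growth. Active: below 10.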 Values without a mark were called inactive. Calls of active or inactive are those of the source.

system: HL-60(TB) leukemia; assay: NCI-60 one-dose screen, 48 h (100 = growth as untreated, 0 = no growth, -100 = all killed); conditions: 10 µM unless noted

SMILES | growth
CC1=CC(=O)C(C(C)=Nc2ccccc2Cl)C(=O)O1 (stereo not given) | 101%
CCCCC(CCCCCC(CCCC)C1NC(C)Cc2cc(OC)c(OC)cc21)C1NC(C)Cc2cc(OC)c(OC)cc21 (stereo not given) | -79.7% (active)
S=c1[nH]nc2ccccn12 | 59.3%
COc1cccc(/C=N/NC(=O)c2cnn3c2NC(c2ccccc2)C3)c1Oc1ccccc1 (stereo not given) | 74.6%
COC1/C=C/OC2(C)Oc3c(C)c(O)c4c(O)c(c(/C=N/N(c5ccccc5)c5ccccc5)c(O)c4c3C2=O)NC(=O)C(C)=C/C=C/C(C)C(O)C(C)C(O)C(C)C(OC(C)=O)C1C (stereo not given) | 53.1%
CCN(CC)CCOc1ccc(Cl)c(C)c1 | 113%
CCN(CC)C(CC(=O)c1ccccc1)C(=O)c1ccccc1 (stereo not given) | 63.5%
ClC1=C2NC=NC2n2c(nnc2-c2ccc(Cl)cc2)N1 (stereo not given) | 118%
O=c1nc(Nc2cccc(Cl)c2)oc2cc(Cl)oc(=O)c12 | 26.4%
C=C1C(=O)O[C@H]2[C@H]1CC/C(COC(=O)NCc1[nH]nc3ccccc13)=C\CC[C@@]1(C)O[C@@H]21 | -51% (active)
NNC(=O)c1ccccc1N | 122%
CCCCCCCCCCCCCCCCCC1=NCCCN1CCO | 106%
COc1ccc(C(=O)/C=C/c2cc(C(=O)c3cc(OC)c(OC)c(OC)c3)ccc2OC)cc1 | 75.3%
COc1cc2c(cc1-c1c(C)noc1C)ncc1nc(CN3CCOCC3)n([C@H](C)COC(F)F)c12 | 21.7%
CCCCN(C)N=Nc1ccc(C(N)=O)cc1 | 73.5%
CCc1cccc(CC)c1N1C(=O)C=CC1=O | -7.6% (active)
CC(=O)Cc1nsc(NC(=O)c2ccoc2COc2ccccc2)n1 | 98.5%
Cc1nc(-c2ccc(Cl)cc2)ccc1NC(=O)Nc1cccc(C(F)(F)F)c1 | 79.7%
O=c1oc2ccccc2cc1-c1nn(-c2ccccc2)cc1/C=N/Nc1nc(-c2ccccc2)c(N=Nc2ccccc2)s1 | 58.1%
CC(C)CCCCCOC(=O)c1ccccc1SSc1ccccc1C(=O)OCCCCCC(C)C | 82.2%

SMILES | growth
NNc1c2ccccc2nc2ccccc12 | 9.09% (active)
CC(=O)c1c(C)nc2ccccc2c1/C=C/c1cccc(C)c1 | 28.2%
CCN1C(=O)N(CC)C2Nn3c(s/c(=C4\C(=O)N(C(C)C)c5ccccc54)c3=O)=NC21 (stereo not given) | 6.28% (active)
CCNCCNc1cc(-c2ccc(C#N)cc2)c(C#N)c2nc3ccccc3n12 | -45.4% (active)
O=C(NCc1ccccc1)c1cccc([N+](=O)[O-])c1 | 101%
CS(=O)(=O)Nc1cc(-c2ccc3ncnc(Nc4ccc(OCc5ccccn5)c(Cl)c4)c3c2)cnc1Cl | 4.82% (active)
COc1cc2c(cc1OCCCN1CCN(CCCn3c4ccccc4c4ccccc43)CC1)N=C[C@@H]1CCCN1C2=O | -44.8% (active)
c1ccc(/C(=N\Nc2ccc3ccccc3n2)c2ccccn2)cc1 | -29.8% (active)
Nc1ncnc2c1ncn2C1OC(COP(=O)(O)O)C(O)C1O (stereo not given) | 102%
O=C1c2ccc3c4c(ccc(c24)C(=O)N1CCCNCc1ccccc1Cl)C(=O)N(CCCNCc1ccccc1Cl)C3=O | -55.9% (active)
CCN(CC)CCSC(=O)C(O)(c1ccccc1)C1CCCC1 (stereo not given) | 94%
CCN(CC)CCNC(=O)n1cc(-c2ccncc2)c(-c2ccc(Cl)c(OC)c2)n1 | 95.9%
C=CC(=O)OCCCCCCCC | 88.6%
CCN(CC)Cc1cc(Nc2ccnc3cc(Cl)ccc23)ccc1O | 94.5%
Cn1c(=O)c2[nH]c(Cc3ccc4c(c3)OCO4)nc2n(C)c1=O | 104%
CCN(CC)CCCC(C)Nc1ccnc(/C=C/c2ccc(Cl)cc2)c1 (stereo not given) | 65.9%
CC1OC(n2c3ccccc3c3c4c(c5c6ccccc6[nH]c5c32)C(=O)N(CCN2CCCC2)C4=O)CC(O)C1O (stereo not given) | 44.2%
Cc1ccc(N2C(=O)C=CC2=O)cc1 | 63.2%
N#CC(C#N)=C(C#N)c1c[nH]c2ccccc12 | 72.9%
COc1cc(-c2nn(-c3cccc(NC(=O)NCCNC(=O)c4cccc(C(F)(F)F)c4)c3)cc2-c2ccncc2)ccc1Cl | 16.8%
